ssDAF12 agonist – activates DAF-12 receptor from parasite S. stercoralis | HEK293 ssDAF-12/GRIP1 lit1-tk-luc reporter, luminescence; % of 3 µM dafachronic acid response | hit rate 1% among 370,000 | activation, % at 6.8 µM;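 active = activation above the mean over all tested compounds plus 3 SD, cut at about 0.9% in these data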;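 also: 0% = DMSO-only wells and 100% = 3 µM delta7-dafachronic acid wells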
hcDAF12 agonist – H. contortus DAF-12 activation, primary screen; HEK293 hcDAF-12 lit1-tk-luc reporter, luminescence; 0% DMSO, 100% Δ7-dafachronic acid; activation, % at 6.8 µM; hit rate 1.4% among 370,000; AID 652067;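 active = activation above the mean of all tested compounds plus 3 SD, cut at about 5.5% in these data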;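 also: 100% = response to 3 µM Δ7-dafachronic acid high control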
hgDAF-12 ag – activates the H. glycines DAF-12 receptor ligand-binding domain | hit rate 1.8% among 370,000 | activation, % at 6.8 µM | HEK293 GAL4-hgDAF12 UAS-luciferase reporter, agonist luminescence; normalized to butyrate control;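 active = activation above a cutoff set at the mean of all screened compounds plus 3 SD, cut at about 10% in these data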;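 also: 0% = DMSO wells and 100% = sodium butyrate wells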
AHR act – activates the human aryl hydrocarbon receptor; AID 2796; P35869; activation, % at 5 µM; hit rate 2.5% among 320,000; AHR-responsive luciferase reporter cells, luminescence; in the data active = activation above about 47%;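 also: 0% = vehicle wells and 100% = reference agonist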
Target sequence (P35869 whole entry, looked up): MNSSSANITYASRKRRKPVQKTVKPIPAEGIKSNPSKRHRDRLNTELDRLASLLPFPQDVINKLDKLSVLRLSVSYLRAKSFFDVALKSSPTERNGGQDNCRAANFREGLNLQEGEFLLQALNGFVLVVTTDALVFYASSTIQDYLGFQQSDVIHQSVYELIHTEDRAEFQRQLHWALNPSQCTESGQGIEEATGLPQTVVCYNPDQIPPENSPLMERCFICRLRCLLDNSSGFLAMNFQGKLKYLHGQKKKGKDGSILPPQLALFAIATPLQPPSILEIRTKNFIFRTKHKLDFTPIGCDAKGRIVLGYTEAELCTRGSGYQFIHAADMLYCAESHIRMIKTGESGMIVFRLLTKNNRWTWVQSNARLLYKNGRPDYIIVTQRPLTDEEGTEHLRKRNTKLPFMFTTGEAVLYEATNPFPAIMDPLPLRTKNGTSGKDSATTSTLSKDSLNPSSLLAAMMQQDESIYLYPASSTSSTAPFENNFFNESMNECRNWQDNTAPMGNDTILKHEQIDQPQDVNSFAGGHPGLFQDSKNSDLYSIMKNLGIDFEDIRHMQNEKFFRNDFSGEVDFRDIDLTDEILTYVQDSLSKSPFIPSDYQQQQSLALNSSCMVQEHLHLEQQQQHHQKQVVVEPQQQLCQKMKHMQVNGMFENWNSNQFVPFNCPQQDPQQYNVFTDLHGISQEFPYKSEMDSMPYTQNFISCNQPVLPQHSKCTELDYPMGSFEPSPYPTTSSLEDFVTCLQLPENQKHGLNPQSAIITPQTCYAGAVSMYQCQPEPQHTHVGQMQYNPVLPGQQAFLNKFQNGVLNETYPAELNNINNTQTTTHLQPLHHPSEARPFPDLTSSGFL
DAX1 inh-1 – blocks DAX1 repression of SF-1 activated StAR promoter; HEK293T StAR-luciferase reporter, SF-1/DAX-1 repression relief; inhibition, % at 6.8 µM; hit rate 1.1% among 370,000;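 active = inhibition above the mean over all tested compounds plus 3 SD, cut at about 3.6% in these data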;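 also: 0% = DAX-1 cells with DMSO and 100% = cells lacking DAX-1 with DMSO; higher inhibition means more luminescence from relief of DAX-1 repression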
DAX1 inh-2 – NR0B1 (DAX1) inhibition; inhibition, % at 6.75 µM; HEK293 Gal4-DAX1 luciferase reporter, luminescence; hit rate 0.99% among 340,000;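 active = inhibition above the mean over all tested compounds plus 3 SD, cut at about 4.2% in these data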;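 also: 0% = DAX1-transfected cells with DMSO and 100% = empty-vector control cells with DMSO; inhibition shows as a rise in luminescence from relieved DAX1 repression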
An asterisk follows results filed as active; / = no result given. Rows were chosen to be rich in hits. Some 5.7% of all compounds tested hit in one or more screens of this group.

SMILES | ssDAF12 agonist | hcDAF12 agonist | hgDAF-12 ag | AHR act | DAX1 inh-1 | DAX1 inh-2
c1cc2cc(-c3c(-c4ccc5c(c4)OCO5)noc3-c3ccsc3)ccc2[nH]1 | -1 | 0 | 7 | 49* | 1 | 1
OCCNc1nc(Nc2ccccc2)nc2ccccc12 | -1 | -2 | 0 | 51* | 0 | -1
O=C(c1ccc(Cn2cc(Cl)cn2)o1)N1CCN(Cc2ccc3c(c2)OCO3)CC1 | / | / | / | 1 | / | -1
CCCCn1c(/C=N/Nc2nc3ccccc3[nH]2)nc2ccccc21 | -1 | 4 | 2 | 73* | 0 | 1
Cc1cccc(-c2cnc(C(O)c3ccc(F)c(C)c3)[nH]2)c1 (configuration not stated) | -2 | 1 | 2 | / | 2 | /
O=C(C1CCCC1)N1CCN(S(=O)(=O)c2ccc(F)c(F)c2F)CC1 | -1 | 0 | -2 | 1 | 0 | 0
CC(=O)Nc1ccc(C2=NN(Cc3nnc(-c4ccccc4)o3)C(=O)SC2)cc1 | -1 | 0 | 2 | 76* | -1 | 0
COCCN1CCN(C(=O)c2ccc3oc(CCCc4ccccc4)nc3c2)CC1 | -1 | 1 | 3 | 2 | 0 | 2
COC(=O)c1ccc(Oc2nc3c(c(=O)n(C)c(=O)n3C)n2CCC(C)C)cc1 | -1 | -1 | 1 | 0 | 1 | 0
COCCCNC(=O)c1ccc2sc(C3=C[C@@H](O)[C@@H](O)[C@@H](CO)O3)nc2c1 | -1 | 0 | 1 | / | 0 | /
Cc1ccc(-c2cc3c(nn2)-c2ccccc2C3=O)cc1 | 0 | 6.3* | 10 | 5 | 1 | -7
O=C(NC1CC1)c1sc2cc([N+](=O)[O-])ccc2c1Cl | -2 | 0 | 0 | -1 | -1 | 0
COc1cc(NC(=O)COc2ccc(Cl)cc2)ccc1-c1cc2ccccc2oc1=O | -1 | 1 | 2 | 55* | 0 | -1
Cc1ccc(/C=C(\C#N)c2nc3ccccc3[nH]2)s1 | 0 | 5 | 8 | 93* | 3 | 1
N/C(=N\OC(=O)Nc1ccccc1)c1ncc(C(F)(F)F)cc1Cl | 0 | 5.6* | 0 | 1 | 0 | 2
CCCn1c(=N)c(C#N)cc2c(=O)n3cccc(C)c3nc21 | / | / | / | 32 | / | /
CCOC(=O)C(Cc1ccc(O)cc1)NC(=O)CCc1c[nH]c2ccccc12 (configuration not stated) | -1 | -1 | 1 | 1 | 0 | 0
Cn1cccc1C(=O)NC1CCCCCC1 | 0 | 4 | 9 | 6 | 4.4* | 0
Cc1ccc(OCCCOc2ccc(Cl)cc2Cl)c([N+](=O)[O-])n1 | -1 | -2 | 3 | / | / | /
CCOCCCNC(=O)c1cc2c(-c3ccc(Cl)cc3)nn(C)c2s1 | -1 | 5 | 2 | 56* | -1 | -2
CCOC(=O)c1ccc(COc2ccc(C(C)C)cc2)o1 | 0 | 2 | 10 | 0 | 4 | 2
O=C(c1ccc(CS(=O)(=O)c2c(Cl)cccc2Cl)o1)N1CCN(c2ccccn2)CC1 | -1 | -2 | -5 | 94* | -1 | -1
Cc1cccc(Oc2nc(-c3ccncc3)nc3ccccc23)c1 | -1 | -3 | -1 | 21 | 0 | 3
OCC1OC(c2ccc(OCc3ccccc3)cc2OCc2ccccc2)C(O)C1O (configuration not stated) | -1 | -1 | -1 | / | -1 | 1
COc1ccccc1NC(=O)c1nn(C)cc1Br | -1 | -2 | -2 | 61* | 0 | 1
SMILES | ssDAF12 agonist | hcDAF12 agonist | hgDAF-12 ag | AHR act | DAX1 inh-1 | DAX1 inh-2
CCCCn1c(N)c(N(CC)C(=O)C2=COCCO2)c(=O)[nH]c1=O | 0 | 0 | 2 | -1 | 3.9* | 1
COc1cccc(CNC(=O)CCNC(=O)c2ccco2)c1 | -1 | 0 | 0 | -2 | 0 | 2
O=C(c1ccccc1)c1c[nH]c(C(=O)NNc2cccc(Cl)n2)c1 | -1 | -2 | 0 | -4 | 0 | 2
C=CCC1(CC=C)CCCN1C(=O)C1CCC(=O)N(CCc2ccccc2)C1 (configuration not stated) | 0 | 2 | 10 | 6 | 1 | 2
CC(=O)C1=C(C)NC(SCC(=O)c2ccc(F)cc2)=C(C#N)C1c1ccco1 (configuration not stated) | -1 | -6 | -1 | 64* | -1 | -2
O=C(COC(=O)c1cc2c(s1)CCC2)Nc1ccc(F)cc1 | 0 | 2 | -2 | 0 | 0 | 4.5*
CC1=NN(c2nc(-c3ccc(C)cc3)cs2)C(=O)C1N=Nc1ccc2ccccc2c1 (configuration not stated) | 0 | 5.7* | 5 | 24 | 0 | 0
Cc1ccc(NC(=O)c2cc(N3C(=O)C=CC3=O)ccc2Cl)cc1C | 0 | 1 | 11* | 5 | 0 | -1
Cc1cccc(-c2nc3ccccc3c(=O)[nH]2)c1 | -1 | 1 | 8 | 68* | 1 | 2
Cc1sc(NC(=O)Nc2ccccc2)c(C(N)=O)c1C | 0 | 5 | 9 | 53* | 1 | 2
CC(=O)C1=C(O)C(=O)N(c2ccc(Br)cn2)C1c1ccc(Br)cc1 (configuration not stated) | -1 | 2 | 7 | -3 | 0 | 2
O=C(N/N=C/c1cccc([N+](=O)[O-])c1)c1cccs1 | -1 | 2 | 10 | 1 | 1 | 1
Cc1ccc(-n2nc(CC#N)c(C#N)c2N)cc1 | 0 | 2 | 2 | 38 | 0 | 1
CN(C)c1cccc(C(=O)Nc2nnc(Cc3ccccc3)s2)c1 | -1 | -2 | 5 | 54* | 0 | 1
COc1ccc(-c2nc3c([nH]2)c(=O)n(C)c(=O)n3C)c(OC)c1 | 1.1* | 3 | 3 | 21 | 0 | 1
CN(N=Nc1ccc([N+](=O)[O-])cc1)c1ccccc1 | 6.2* | 2 | 7 | 2 | 2 | 1
CCCc1nn(C)c(C(=O)Nc2cccc(C)c2)c1Cl | -1 | 0 | -1 | 25 | 0 | 0
Cc1nc(SCC(=O)NC(=O)NCCC(C)C)c2c(-c3cccs3)csc2n1 | 2.1* | -2 | -2 | 0 | 0 | 0
Cc1cc(NC(=O)Cn2cc([N+](=O)[O-])cn2)no1 | -1 | 1 | -1 | 0 | 0 | 4.7*
CCOC(=O)c1sc(=NC(=O)c2cccc(C)c2)n(C)c1C | -1 | 2 | 7 | 14 | 3.8* | 1
Cc1ccc2nc(SCC(=O)Nc3ccc(F)cc3F)[nH]c2c1 | -2 | -4 | 2 | 71* | 0 | 0
CC(C)c1ccc(NC(=S)Nc2ccc3[nH]c(=O)[nH]c3c2)cc1 | -1 | -1 | -2 | 2 | -1 | 2
COc1cccc(C(=O)NNC(=O)c2ccccc2)c1 | 1.4* | 5 | 6 | / | 0 | 2

Screens (PubChem BioAssay)
